From PubChem BioAssay (Tox21)
Where “and” joins values, the source holds several entries; their conditions need not be identical. Equal values may be shown once. Inconclusive results are not listed. Some structures have more than one record in an assay (separate samples or runs), and their calls can disagree. Calls of active or inactive are those of the source. Unless noted, calls follow the shape of the dose curve; as a rule, active = well fitted curve in the direction sought with a large enough effect in the repeat runs; inconclusive = weak or mixed curves; inactive = no such curve, though single readings can be large; an effect the other way counts as inactive or inconclusive.

How the values were obtained:
[1] = qHTS assay to identify small molecule antagonists of the glucocorticoid receptor (GR) signaling pathway - cell viability counter screen (AID 720693); also: nearly all actives have a fitted effect of over 55% in size; also: potency is read from the fitted curve at half-maximal effect
[2] = qHTS assay for identifying genotoxic compounds that show differential cytotoxicity against isogenic chicken DT40 cell lines with known DNA damage response pathways - wild type cell line (AID 743012); also: nearly all actives have a fitted effect of over 60% in size; also: potency is read from the fitted curve at half-maximal effect
Procedure, shortened: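 300 wt DT40 cells/well; cpd (DMSO) pintool-transferred after ~0.5 h at 37 C/5% CO2; 40 h incubation; CellTiter-Glo added, 30 min RT; luminescence read.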

[3] = qHTS assay for identifying genotoxic compounds that show differential cytotoxicity against isogenic chicken DT40 cell lines with known DNA damage response pathways - Rev3 mutant cell line (AID 743014); also: nearly all actives have a fitted effect of over 55% in size; also: potency is read from the fitted curve at half-maximal effect
[4] = qHTS assay for identifying genotoxic compounds that show differential cytotoxicity against isogenic chicken DT40 cell lines with known DNA damage response pathways - Rad54/Ku70 mutant cell line (AID 743015); also: nearly all actives have a fitted effect of over 60% in size; also: potency is read from the fitted curve at half-maximal effect
[5] = qHTS assay to identify small molecule antagonists of the androgen receptor (AR) signaling pathway - cell viability counter screen (AID 743033; also: nearly all actives have a fitted effect of over 45% in size; also: potency is read from the fitted curve at half-maximal effect)
[6] = molecular target: Androgen receptor (Homo sapiens) (UniProt P10275); test: qHTS assay to identify small molecule antagonists of the androgen receptor (AR) signaling pathway (AID 743035; active = well fitted inhibition curve with a large enough effect in the signal ratio in the repeat runs, not every such curve was filed as active; the % refers to the signal ratio; also: potency is read from the fitted curve at half-maximal effect)
Procedure, shortened: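 In this cell-based reporter screen, compounds were tested in concentration series against R1881-activated HEK293 cells expressing beta-lactamase under UAS control; after 16 h at 37C, FRET substrate was added and fluorescence read 2 h later.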

[7] = molecular target: Androgen receptor (Homo sapiens) (UniProt P10275); test: qHTS assay to identify small molecule agonists of the androgen receptor (AR) signaling pathway (AID 743036; active = well fitted activation curve with a large enough effect in the signal ratio in the repeat runs, with a control signal flat, not every such curve was filed as active; the % refers to the signal ratio)
Procedure, shortened: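 In this Tox21 qHTS, 2,000 HEK293 AR-bla cells per well were incubated with compounds for 16 h at 37C and 5% CO2. Fluorescence intensity was recorded 2 h after adding LiveBLAzer B/G FRET substrate at room temperature.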

[8] = molecular target: Androgen receptor (Homo sapiens) (UniProt P10275); test: qHTS assay to identify small molecule agonists of the androgen receptor (AR) signaling pathway using the MDA cell line (AID 743040; also: nearly all actives have a fitted effect of over 20% in size)
Procedure, shortened: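 Cell-based luciferase reporter: MDA-kb2, MMTV promoter (AR + GR response elements). 16 h compound exposure at 37C; ONE-Glo, 30 min RT, luminescence.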

[9] = qHTS assay to identify small molecule antagonists of the androgen receptor (AR) signaling pathway using the MDA cell line - cell viability counter screen (AID 743041; also: nearly all actives have a fitted effect of over 45% in size; also: potency is read from the fitted curve at half-maximal effect)
Procedure, shortened: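 In this qHTS counter assay, fluorescence intensity after CellTiter-Fluor addition indicated viability of MDA-kb2 AR-luc cells given compounds and R1881 for 16 h at 37C.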

[10] = molecular target: Androgen receptor (Homo sapiens) (UniProt P10275); test: qHTS assay to identify small molecule antagonists of the androgen receptor (AR) signaling pathway using the MDA cell line (AID 743042; also: nearly all actives have a fitted effect of over 55% in size; also: potency is read from the fitted curve at half-maximal effect)
Procedure, shortened: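 MDA-kb2 cells (human breast carcinoma, stably carrying an MMTV-luciferase reporter responsive to AR and GR) were plated at 3,000 cells/well and preincubated 5 hr at 37C, then given compound plus R1881 agonist for 16 h. ONE-Glo luminescence was read.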

Chain of Androgen receptor (Homo sapiens) (P10275 whole entry, looked up): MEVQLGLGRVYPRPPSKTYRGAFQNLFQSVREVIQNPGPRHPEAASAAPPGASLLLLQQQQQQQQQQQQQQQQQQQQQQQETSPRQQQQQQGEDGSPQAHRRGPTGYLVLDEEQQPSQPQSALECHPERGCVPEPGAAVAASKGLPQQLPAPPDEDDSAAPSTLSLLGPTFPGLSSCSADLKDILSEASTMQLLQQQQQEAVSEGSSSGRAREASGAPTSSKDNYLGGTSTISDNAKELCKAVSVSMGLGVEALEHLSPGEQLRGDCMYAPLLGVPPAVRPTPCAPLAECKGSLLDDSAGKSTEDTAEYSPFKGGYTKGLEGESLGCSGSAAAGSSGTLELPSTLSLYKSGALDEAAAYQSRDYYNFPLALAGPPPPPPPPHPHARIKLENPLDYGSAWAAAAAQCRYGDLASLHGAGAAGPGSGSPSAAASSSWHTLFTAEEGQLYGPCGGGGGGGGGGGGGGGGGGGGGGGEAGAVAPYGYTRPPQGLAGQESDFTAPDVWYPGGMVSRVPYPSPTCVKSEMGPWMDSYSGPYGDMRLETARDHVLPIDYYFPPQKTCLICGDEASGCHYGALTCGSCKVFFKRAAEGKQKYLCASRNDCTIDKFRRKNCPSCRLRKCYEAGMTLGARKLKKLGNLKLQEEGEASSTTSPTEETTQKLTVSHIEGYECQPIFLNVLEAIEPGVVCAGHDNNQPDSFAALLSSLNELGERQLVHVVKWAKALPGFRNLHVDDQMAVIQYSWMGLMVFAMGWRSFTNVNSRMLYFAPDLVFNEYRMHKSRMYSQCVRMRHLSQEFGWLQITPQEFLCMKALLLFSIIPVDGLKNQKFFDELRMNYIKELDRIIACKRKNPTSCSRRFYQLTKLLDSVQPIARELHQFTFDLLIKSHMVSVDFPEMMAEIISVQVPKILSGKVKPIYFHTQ

Structure (SMILES)	Potency [1]	Potency [2]	Potency [3]	Potency [4]	Potency [5]	Potency [6]	outcome [7]	Potency [8]	Potency [9]	Potency [10]
Cc1cc(Nc2ccc(O)cc2)ccc1N	inactive	15.3 µM (active)	13.6 µM (active)	13.6 µM (active)	inactive					
Cc1c(C)n(Cc2ccccc2)c2ccc(C(=O)OCCN(C)C)cc12	inactive	3.76 µM (active)	3.76 µM (active)	6.68 µM (active)						
C[C@@H]1CC[C@H]2C(C)(C)[C@H]3C[C@@]12CC[C@@]3(C)O	inactive	inactive	inactive	inactive	inactive	inactive	inactive	inactive	inactive	inactive
CC1=C(/C=C/C(C)=C/C=C/C(C)=C/C(=O)Nc2ccc(O)cc2)C(C)(C)CCC1	44.8 µM (active)	9.44 µM (active) and 22.2 µM (active)	13.3 µM (active) and 9.94 µM (active)	9.44 µM (active) and 9.94 µM (active)	inactive and 44.8 µM (active)	23.9 µM (active) and 14.2 µM (active)		inactive	23.7 µM (active) and 44.4 µM (active)	29.8 µM (active) and 28 µM (active)
CCCCCCCCCCCCCC[n+]1ccccc1	13.8 µM (active)	0.122 µM (active)	0.077 µM (active)	0.109 µM (active)	12.3 µM (active)				4.33 µM (active)	
Cc1cc2c(C(C)C)c(O)c(O)c(C=O)c2c(O)c1-c1c(C)cc2c(C(C)C)c(O)c(O)c(C=O)c2c1O	9.52 µM (active)	10.6 µM (active)	13.3 µM (active)	11.9 µM (active)	21.3 µM (active)					
CCCCCCCCCCCCCCCC	inactive	inactive	inactive	inactive	inactive				inactive	
C[C@H]1O[C@@H](O[C@H]2[C@@H](O)C[C@H](O[C@H]3[C@@H](O)C[C@H](O[C@H]4CC[C@@]5(C)[C@H](CC[C@@H]6[C@@H]5C[C@@H](O)[C@]5(C)[C@@H](C7=CC(=O)OC7)CC[C@]65O)C4)O[C@@H]3C)O[C@@H]2C)C[C@H](O)[C@@H]1O	535 nM (active) and 97.8 nM (active) and 193 nM (active)	596 nM (active) and 344 nM (active) and 854 nM (active)	596 nM (active) and 172 nM (active) and 428 nM (active)	750 nM (active) and 217 nM (active) and 381 nM (active)	84.9 nM (active) and 15.5 nM (active) and 30.6 nM (active)	338 nM (active) and 61.7 nM (active) and 136 nM (active)			inactive	
O=C(O)c1cccc(Cl)n1	inactive	19.3 µM (active)	61.1 µM (active)	61.1 µM (active)	inactive	inactive		inactive	inactive	inactive
S=C(SSSSSSC(=S)N1CCCCC1)N1CCCCC1	inactive	0.674 µM (active)	0.425 µM (active)	0.674 µM (active)	0.68 µM (active)				1.51 µM (active)	
CCCN(CCc1cccs1)[C@H]1CCc2c(O)cccc2C1	inactive	18.8 µM (active)	26.6 µM (active)	23.7 µM (active)	inactive			inactive	inactive	inactive
Cc1ccc(N)cc1O	inactive	30.6 µM (active)	56.1 µM (active)	52 µM (active)	inactive			inactive		
CCCCCCCOC(=O)c1ccc(O)cc1	49 µM (active)	inactive	43.3 µM (active)	54.5 µM (active) and 48.6 µM (active)	inactive				inactive	
NC(=O)c1ccccc1N	inactive	inactive	inactive	inactive	inactive			inactive	inactive	inactive
N[C@@H](CSSC[C@H](N)C(=O)O)C(=O)O	inactive	inactive	inactive	inactive	inactive	inactive	inactive	inactive	inactive	
CCc1ccc(O)c(C(C)(C)C)c1	inactive	43.3 µM (active)	30.6 µM (active)	30.6 µM (active)						
CCCCCCCC/C=C\CCCCCCCC(=O)OCCOC(=O)CCCCCCC/C=C\CCCCCCCC	inactive	inactive	inactive	inactive	inactive				inactive	
CC(C)c1ccc(O)c(C(C)C)c1	inactive	54.5 µM (active)	54.5 µM (active)	48.6 µM (active)	49 µM (active)				inactive	
COCC(=O)O[C@]1(CCN(C)CCCc2nc3ccccc3[nH]2)CCc2cc(F)ccc2[C@@H]1C(C)C	10.7 µM (active)	2.37 µM (active)	4.22 µM (active)	4.73 µM (active)	10.7 µM (active)			inactive	9.44 µM (active)	7.5 µM (active)
NCCCCCCNCCCCCCN	inactive	7.57 µM (active)	6.75 µM (active)	5.36 µM (active)	inactive				inactive	
O=C1NCN(c2ccccc2)C12CCN(CCCC(c1ccc(F)cc1)c1ccc(F)cc1)CC2	21.3 µM (active)	6.68 µM (active)	10.6 µM (active)	9.44 µM (active)	inactive				29.8 µM (active)	
CCCSS/C(CCO)=C(\C)N(C=O)Cc1cnc(C)nc1N	inactive	5.31 µM (active)	8.41 µM (active)	13.3 µM (active)	inactive		inactive	inactive	inactive	

Structure (SMILES)	Potency [1]	Potency [2]	Potency [3]	Potency [4]	Potency [5]	Potency [6]	outcome [7]	Potency [8]	Potency [9]	Potency [10]
Cc1nc(Nc2ncc(C(=O)Nc3c(C)cccc3Cl)s2)cc(N2CCN(CCO)CC2)n1	inactive	5.96 µM (active)	9.44 µM (active)	6.68 µM (active)	inactive					
O=C1NCCN1CCN1CCC(c2cn(-c3ccc(F)cc3)c3ccc(Cl)cc23)CC1	23.9 µM (active)	944 nM (active) and 1.5 µM (active)	1.88 µM (active) and 2.37 µM (active)	1.68 µM (active) and 2.66 µM (active)	16.9 µM (active) and 21.3 µM (active)	16.9 µM (active) and 21.3 µM (active)	inactive	inactive	13.3 µM (active) and 21.1 µM (active)	11.9 µM (active) and 18.8 µM (active)
Oc1c(Br)cc(Br)c2cccnc12	inactive	11.9 µM (active)	11.9 µM (active)	13.3 µM (active)	inactive				inactive	
NC(=O)C(=O)N/N=C/c1ccc([N+](=O)[O-])o1	inactive	10.6 µM (active)	11.9 µM (active)	16.8 µM (active)	inactive			inactive	inactive	
CCCCCCCCCCCCCOP(=O)(O)O	inactive	inactive	inactive	inactive	inactive					
O=C(Nc1ccc(Cl)cc1)Nc1ccc(Cl)c(C(F)(F)F)c1	21.3 µM (active)	4.22 µM (active)	5.31 µM (active)	5.31 µM (active)	6.01 µM (active)				23.7 µM (active)	
CCCCOC(=O)C(C)CC (stereo unspecified)	inactive	12.2 µM (active)	13.7 µM (active)	13.7 µM (active)	43.6 µM (active)				inactive	
S=P(N1CC1)(N1CC1)N1CC1	inactive	21.1 µM (active)	944 nM (active) and 319 nM (active)	26.6 µM (active) and 11.4 µM (active)	inactive				inactive	
CCN=C1C=CC(=C(c2ccc(N(CC)CC)cc2)c2ccc(N(CC)CC)cc2)c2ccccc21	24.4 µM (active)	0.0192 µM (active)	0.0305 µM (active)	0.0192 µM (active)	0.0434 µM (active)			inactive	0.121 µM (active)	0.043 µM (active)
C=CC(=O)OCC(O)COc1ccccc1 (stereo unspecified)	38.9 µM (active)	24.3 µM (active)	27.3 µM (active)	30.6 µM (active)						
CCCCCCC(C)OC(=O)COc1nc(F)c(Cl)c(N)c1Cl (stereo unspecified)	inactive	43.3 µM (active)	38.6 µM (active)	38.6 µM (active)	inactive					
Clc1ccc(C(Cn2ccnc2)OCc2c(Cl)cccc2Cl)c(Cl)c1 (stereo unspecified)	inactive	11.4 µM (active)	12.7 µM (active)	11.4 µM (active)	inactive			inactive	inactive	inactive
NC1(c2ccc(-c3nc4ccn5c(=O)[nH]nc5c4cc3-c3ccccc3)cc2)CCC1	inactive	1.19 µM (active)	5.31 µM (active)	1.33 µM (active)						
CCC(C)(C)c1cc(O)c(C(C)(C)CC)cc1O	inactive	17.2 µM (active)	21.7 µM (active)	17.2 µM (active)	inactive			inactive	inactive	inactive
CCN(CC)CCNc1ccc(CO)c2sc3ccccc3c(=O)c12	inactive	0.841 µM (active)	0.298 µM (active)	0.237 µM (active)					26.6 µM (active)	
Nc1ccc2cc3ccc(N)cc3nc2c1	19 µM (active)	2.66 µM (active) and 5.45 µM (active)	2.98 µM (active) and 2.73 µM (active)	1.33 µM (active) and 1.37 µM (active)				inactive		
CSc1ccc2c(c1)N(CCC1CCCCN1C)c1ccccc1S2 (stereo unspecified)	54.7 µM (active)	5.96 µM (active) and 21.6 µM (active)	6.68 µM (active) and 17.2 µM (active)	9.44 µM (active) and 19.3 µM (active)	23.9 µM (active) and 21.8 µM (active)				inactive	
CC(=O)Nc1ccc(O)cc1	inactive	inactive	inactive	inactive	inactive				inactive	
CC(CN(C)C)CN1c2ccccc2CCc2ccccc21 (stereo unspecified)	inactive	11.4 µM (active)	12.7 µM (active)		inactive				inactive	
O=Nc1ccc(NO)cc1	inactive	inactive	inactive	inactive	inactive				inactive	
CCCCNc1c(C(=O)OCC)c(C)nc2c1cnn2CC	inactive	21.1 µM (active)	23.7 µM (active)	26.6 µM (active)	inactive				inactive	
ClC/C=C\CCl	inactive	inactive	inactive	inactive	inactive				inactive	
